# According to the supplement of paper PMC10338343:
# ± gives the standard deviation.
# Experiments:
# [1] = test system: MILI (PIWIL2) piRISC loaded with L1MC piRNA (26 nt); experiment: pre-steady-state target cleavage rate (min^-1); guide: L1MC piRNA 5'p-UAACUAAAUACUAUGCAAGCUGUAGG; higher = faster piRNA-guided slicing of the target
# Procedure, shortened: (§1)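 Cleave-'n-Seq reactions paired 0.1 nM transcribed, DNA-blocked target RNA library with 1 nM active affinity-purified piRISC holding one synthetic guide, plus or minus 500 nM GTSF1 partner protein, in HEPES–potassium acetate buffer at 33 °C for 0–8 or 0–960 min. After sequencing of uncleaved targets and normalisation to depth and weakly complementary targets, the pre-steady-state cleavage rate was taken from a burst-and-steady-state fit. Three trials were pooled, and k3 was capped at 0.0001 min^-1.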
# [2] = test system: EfPiwi piRISC loaded with L1MC piRNA (26 nt); experiment: pre-steady-state target cleavage rate (min^-1); auxiliary factor: 500 nM Ephydatia muelleri Gtsf1; guide: L1MC piRNA 5'p-UAACUAAAUACUAUGCAAGCUGUAGG; MIWI and MILI are mouse PIWI proteins and EfPiwi is from a freshwater sponge; tags in brackets are library labels; higher = faster piRNA-guided slicing of the target
# Procedure, shortened: as §1
# [3] = auxiliary factor: 500 nM mouse GTSF1
# [4] = auxiliary factor: none (no GTSF1)
Sequence,"pre-steady-state target cleavage rate [1, 3]","pre-steady-state target cleavage rate [1, 4]",pre-steady-state target cleavage rate [2]
UCCUGGAUGAGCUUGCAUAGUAUUUAGUUG [g2:g21:cont:t1G],0.186 ± 0.019,0.00606 ± 0.0029,0.0161 ± 0.0043
UCCUGGUUGAGCUUGCAUAGUAUUUAGUUA,0.179 ± 0.017,0.0113 ± 0.0033,0.0176 ± 0.0053
UCCUGGAUCUGCUUGCUUAGUAUUUAGUUA,0.238 ± 0.017,0.00748 ± 0.0024,0.0931 ± 0.028
UCCUGGAUCAGGUUGCAUACUAUUUAGUUA,0.0436 ± 0.0082,0.00331 ± 0.0025,0.00262 ± 0.0019
UCCUGCUACUGCUUGGAUAGUAUUUAGUUA,0.221 ± 0.016,0.00763 ± 0.0018,0.0111 ± 0.0029
UCCUGGAAACAGCUUGCAUAGUAUUUAGUUA,0.347 ± 0.019,0.0105 ± 0.0038,0.164 ± 0.034
UCCUGGAUCACCUAGCAUAGUAUUUAGUUA,0.17 ± 0.025,0.00435 ± 0.0029,0.00614 ± 0.004
UCCUCGUUCAGCUUGCAUAGUAUUUAGUUA,0.262 ± 0.015,0.00616 ± 0.0018,0.104 ± 0.021
UCCUCAUACAGCUUGCAUAGUAUUUAGUUA,0.319 ± 0.015,0.0105 ± 0.0029,0.234 ± 0.064
UCCUGGAACAUCUUGCAUAGUAUUUAGUUA,0.244 ± 0.013,0.0108 ± 0.0028,0.0653 ± 0.016
UCCUGCUUGAGCUUGCAUAGUAUUUAGUUA,0.22 ± 0.019,0.00599 ± 0.0022,0.00861 ± 0.0024
UCCUCCACAGCUUGCAUAGUAUUUAGUUA,0.248 ± 0.014,0.00686 ± 0.0018,0.0564 ± 0.018
UCCUGGAUCAGCUUGCAUAGUAUUUAGUUA [g2:g22:cont:t1A],0.267 ± 0.017,0.00864 ± 0.0019,0.0886 ± 0.017
UCCUCCUUCAGCUAGCAUAGUAUUUAGUUA,0.228 ± 0.017,0.00519 ± 0.0022,0.0131 ± 0.0046
UCCUGCUACAGUUGCAUAGUAUUUAGUUA,0.256 ± 0.019,0.0103 ± 0.0022,0.0766 ± 0.022
UCCUCCUACACGUUGCAUAGUAUUUAGUAA,0.163 ± 0.022,0.00299 ± 0.0029,0.00566 ± 0.0027
UCCUGGUACAGCAUGCUUAGUAUUUAGUUA,0.208 ± 0.025,0.0118 ± 0.0026,0.00778 ± 0.0028
UCCUGCUUCAGCUUGCAUAGUAUAUAGUUA,0.277 ± 0.025,0.00438 ± 0.002,0.00887 ± 0.0035
UCCUGGAACAGUUUGCAUAGUAUUUAGUUA,0.285 ± 0.014,0.00997 ± 0.0019,0.0565 ± 0.013
UCCUGGAACAGCUUAGCAUAGUAUUUAGUUA,0.27 ± 0.019,0.00815 ± 0.0027,0.0218 ± 0.0061
UCCUGGAUCAGCAUGCAUAGUUUUUAGUUA,0.0257 ± 0.0092,0.00668 ± 0.0023,0.00291 ± 0.0027
UCCUCCUACACCUAGCAUAGUAUUUAGUUA,0.205 ± 0.027,0.0056 ± 0.0018,0.00718 ± 0.0027
UCCUGCAUCAGCUUGCAUAGUAUUUAGUUA,0.322 ± 0.021,0.00843 ± 0.0023,0.0591 ± 0.011
UCCUGGUACAGCUUGCAUAGUAUUUAGUAA,0.283 ± 0.036,0.00667 ± 0.0024,0.0108 ± 0.0041
UCCUCCUACAGCUUGCUUUGUAUUUAGUUA,0.18 ± 0.017,0.00401 ± 0.0023,0.0093 ± 0.0052

Sequence,"pre-steady-state target cleavage rate [1, 3]","pre-steady-state target cleavage rate [1, 4]",pre-steady-state target cleavage rate [2]
UCCUGGUACAGCAUGCAUAGUAAUUAGUUA,0.193 ± 0.025,0.013 ± 0.0032,0.00882 ± 0.0034
UCCUCCUACAGCUUACAUAGUAUUUAGUUA,0.276 ± 0.016,0.00586 ± 0.0026,0.106 ± 0.028
UCCUGGUACAGCUUGCAUAGUAUAUUAGUUA,0.26 ± 0.039,0.0117 ± 0.0038,0.00489 ± 0.0026
UCCUGGAUGAGCUUGCAUAGUAUUUAGUAA,0.218 ± 0.019,0.00773 ± 0.0026,0.00367 ± 0.0022
UCCUGGUACUGCUUGCAUAGUAAUUAGUUA,0.169 ± 0.031,0.00575 ± 0.0025,0.114 ± 0.043
UCCUCCUACUGCAUGCAUAGUAUUUAGUUA,0.252 ± 0.013,0.011 ± 0.0022,0.0706 ± 0.019
UCCUGCUACAGCAUGCUUAGUAUUUAGUUA,0.255 ± 0.017,0.00606 ± 0.0028,0.0122 ± 0.0038
UCCUCCUACAGCUUGCAUGUAUUUAGUUA,0.0804 ± 0.012,0.00283 ± 0.0027,0.00924 ± 0.0046
UCCUGGUUCACCUUGCAUAGUAUUUAGUUA,0.128 ± 0.022,0.00513 ± 0.0027,0.0052 ± 0.0033
UCCUCCUACAGGCUUGCAUAGUAUUUAGUUA,0.268 ± 0.019,0.00802 ± 0.0025,0.0234 ± 0.0078
UCCUGGAACAGCAUGCAUAGUAUUUAGUUA,0.256 ± 0.02,0.00812 ± 0.0028,0.0466 ± 0.011
UCCUGCUACAGCGUGCAUAGUAUUUAGUUA,0.296 ± 0.02,0.00602 ± 0.0024,0.0101 ± 0.0026
UCCUGGAUCAGCUUGCAUAGUAUUUAGAUUA,0.0478 ± 0.011,0.00315 ± 0.0026,0.00483 ± 0.0016
UCCUGGUACAGCUUGGUUAGUAUUUAGUUA,0.192 ± 0.023,0.0135 ± 0.0038,0.00478 ± 0.0032
UCCUGGUACAGCUUGCAUAGUUAUUAGUUA,0.0387 ± 0.015,0.00509 ± 0.0027,0.00325 ± 0.0025
UCCUGCUACAGCGUUGCAUAGUAUUUAGUUA,0.267 ± 0.018,0.01 ± 0.0033,0.0103 ± 0.0024
UCCUGCUAACAGCUUGCAUAGUAUUUAGUUA,0.307 ± 0.033,0.00599 ± 0.0032,0.0114 ± 0.0038
UCCUGGAUGAGCUAGCAUAGUAUUUAGUAA,0.168 ± 0.021,0.00735 ± 0.0023,0.00419 ± 0.0024
UCCUCCUACAGCUUGCAUAGUACUUUAGUUA,0.216 ± 0.017,0.00628 ± 0.0027,0.0115 ± 0.0051
UCCUGGAACAGCUUGCAUGUAUUUAGUUA,0.083 ± 0.014,0.00308 ± 0.0027,0.00314 ± 0.0027
UCCUGCUACACGUUGCAUAGUAUUUAGUUA,0.289 ± 0.026,0.0118 ± 0.0026,0.0175 ± 0.0063
UCCUGCUACAGCUAGCAUACUAUUUAGUUA,0.112 ± 0.018,0.0037 ± 0.0024,0.0063 ± 0.0019
UCCUGGAUGUCCUUAGCAUAGUAUUUAGUUA,0.0724 ± 0.016,0.00307 ± 0.0025,0.00479 ± 0.003
UCCUGCUUACAGCUUGCAUAGUAUUUAGUUA,0.451 ± 0.043,0.0088 ± 0.0032,0.0638 ± 0.015
UCCUGGAACUCCUUGCAUAGUAUUUAGUAA,0.169 ± 0.02,0.00259 ± 0.0025,0.00371 ± 0.0017
